Experimental data reported in PubChem BioAssay (Tox21).
Results filed as inconclusive are left out. Active and inactive are the calls of the source. Unless noted, the call rests on the fitted dose curve; in most records, active means well fitted curve in the direction sought with a large enough effect in the repeat runs; inconclusive means weak or mixed curves; inactive means no such curve, though single readings can be large; an effect the other way counts as inactive or inconclusive.

What was measured:
[1] = qHTS assay to test for compound auto fluorescence at 535 nm (green) in HEK293 cells (AID 720680)
[2] = qHTS assay to test for compound auto fluorescence at 460 nm (blue) in HEK293 cell free culture (AID 720681)
Procedure, shortened: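 Compounds were added to cell-free DMEM with 10% FBS and fluorescence read directly. The blue channel used 405 nm excitation and 460 nm emission, with triamterene as the reference fluorophore.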

[3] = qHTS assay to test for compound auto fluorescence at 535 nm (green) in HEK293 cell free culture (AID 720682)
Procedure, shortened: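 Measurement is a direct plate read of green fluorescence (485 nm in, 535 nm out) after compound addition to serum-supplemented DMEM lacking cells, with fluorescein used to express intensities.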

[4] = qHTS assay to test for compound auto fluorescence at 590 nm (red) in HEK293 cell free culture (AID 720683)
Procedure, shortened: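 Cell-free wells of DMEM with 10% FBS received compound, and intrinsic fluorescence was read at excitation/emission 540/590 nm. Values expressed as equivalence to Rose Bengal sodium.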

[5] = qHTS assay to test for compound auto fluorescence at 590 nm (red) in HepG2 cell free culture (AID 720684)
Procedure, shortened: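 Auto fluorescence equivalency versus Rose Bengal sodium, red channel Ex/Em 540/590 nm; compounds in cell-free MEM/10% FBS; DMSO vehicle control.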

[6] = qHTS assay to test for compound auto fluorescence at 460 nm (blue) in HepG2 cell free culture (AID 720685)
Procedure, shortened: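 Cell-free plates of MEM plus 10% FBS received 23 nL compound or DMSO vehicle; blue-channel (405/460 nm) intensity scored against triamterene as reference fluorophore.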

[7] = qHTS assay to test for compound auto fluorescence at 535 nm (green) in HepG2 cell free culture (AID 720686)
[8] = qHTS assay to test for compound auto fluorescence at 460 nm (blue) in HepG2 cells (AID 720687)
Procedure, shortened: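 HepG2 cells in MEM with 10% FBS, attached overnight at 37 C, were exposed to compound or DMSO for 1 hr at 37 C, 5% CO2. Blue fluorescence was read at 405/460 nm, with triamterene as reference fluorophore.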

[9] = target: Glucocorticoid receptor (Homo sapiens) (UniProt P04150); test: qHTS assay to identify small molecule agonists of the glucocorticoid receptor (GR) signaling pathway (AID 720691; active means well fitted activation curve with a large enough effect in the signal ratio in the repeat runs, not every such curve was filed as active; the % refers to the signal ratio)
Sequence of Glucocorticoid receptor (Homo sapiens) (P04150 whole entry, looked up): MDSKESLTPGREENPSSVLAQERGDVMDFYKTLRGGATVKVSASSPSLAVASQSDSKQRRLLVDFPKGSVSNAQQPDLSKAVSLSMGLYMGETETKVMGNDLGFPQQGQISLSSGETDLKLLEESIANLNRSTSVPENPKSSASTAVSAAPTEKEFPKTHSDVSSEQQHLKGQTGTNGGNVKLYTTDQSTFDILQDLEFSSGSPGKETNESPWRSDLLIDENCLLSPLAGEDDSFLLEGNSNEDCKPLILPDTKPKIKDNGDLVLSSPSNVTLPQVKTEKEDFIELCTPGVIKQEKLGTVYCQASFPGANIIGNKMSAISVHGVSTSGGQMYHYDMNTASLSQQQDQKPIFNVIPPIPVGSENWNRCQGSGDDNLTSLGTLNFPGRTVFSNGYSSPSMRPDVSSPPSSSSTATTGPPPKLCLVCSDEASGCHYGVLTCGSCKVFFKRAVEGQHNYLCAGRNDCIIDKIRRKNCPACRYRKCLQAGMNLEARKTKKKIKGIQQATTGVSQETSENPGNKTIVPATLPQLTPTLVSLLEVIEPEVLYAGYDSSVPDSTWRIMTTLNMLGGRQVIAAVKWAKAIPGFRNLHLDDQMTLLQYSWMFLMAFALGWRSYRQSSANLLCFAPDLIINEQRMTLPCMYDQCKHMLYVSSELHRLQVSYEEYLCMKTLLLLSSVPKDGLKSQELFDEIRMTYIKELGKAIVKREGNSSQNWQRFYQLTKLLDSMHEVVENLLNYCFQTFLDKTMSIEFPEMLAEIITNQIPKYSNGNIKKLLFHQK
Procedure, shortened: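 Cells: GR-bla HeLa, endogenous GR with stably integrated GRE-beta-lactamase reporter. Treatment 18 h, 37 C, compounds delivered in DMSO. Detection via LiveBLAzer B/G FRET substrate, 2 h RT, fluorescence intensity.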

[10] = qHTS assay to identify small molecule antagonists of the glucocorticoid receptor (GR) signaling pathway - cell viability counter screen (AID 720693); further: nearly all actives have a fitted effect of over 55% in size
[11] = qHTS assay for identifying genotoxic compounds that show differential cytotoxicity against isogenic chicken DT40 cell lines with known DNA damage response pathways - wild type cell line (AID 743012); further: nearly all actives have a fitted effect of over 60% in size
Procedure, shortened: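 Luminescent ATP viability signal (CellTiter-Glo, 30 min RT) recorded after wild type DT40 cells were incubated with compounds for 40 h at 37 C/5% CO2.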

[12] = qHTS assay for identifying genotoxic compounds that show differential cytotoxicity against isogenic chicken DT40 cell lines with known DNA damage response pathways - Rev3 mutant cell line (AID 743014); further: nearly all actives have a fitted effect of over 55% in size
[13] = qHTS assay for identifying genotoxic compounds that show differential cytotoxicity against isogenic chicken DT40 cell lines with known DNA damage response pathways - Rad54/Ku70 mutant cell line (AID 743015); further: nearly all actives have a fitted effect of over 60% in size
[14] = qHTS assay to identify small molecule antagonists of the androgen receptor (AR) signaling pathway - cell viability counter screen (AID 743033; further: nearly all actives have a fitted effect of over 45% in size)
[15] = qHTS assay to identify small molecule antagonists of the androgen receptor (AR) signaling pathway using the MDA cell line - cell viability counter screen (AID 743041; further: nearly all actives have a fitted effect of over 45% in size)
Procedure, shortened: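 Compound exposure lasted 16 h at 37C in MDA-kb2 AR-luc cells stimulated with R1881. Protease-based CellTiter-Fluor reagent was applied for the final 30 min and fluorescence measured.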

[16] = target: Glucocorticoid receptor (Homo sapiens) (UniProt P04150); test: qHTS assay to identify small molecule antagonists of the glucocorticoid receptor (GR) signaling pathway (AID 720692; active means well fitted inhibition curve with a large enough effect in the signal ratio in the repeat runs, not every such curve was filed as active; the % refers to the signal ratio)
Procedure, shortened: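 Quantitative HTS in antagonist format: HeLa cells expressing endogenous GR and a stably integrated GRE-bla reporter, stimulated with 5 nM dexamethasone (final) alongside test compounds for 18 h.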

[17] = target: Androgen receptor (Homo sapiens) (UniProt P10275); test: qHTS assay to identify small molecule antagonists of the androgen receptor (AR) signaling pathway (AID 743035; active means well fitted inhibition curve with a large enough effect in the signal ratio in the repeat runs, not every such curve was filed as active; the % refers to the signal ratio)
Sequence of Androgen receptor (Homo sapiens) (P10275 whole entry, looked up): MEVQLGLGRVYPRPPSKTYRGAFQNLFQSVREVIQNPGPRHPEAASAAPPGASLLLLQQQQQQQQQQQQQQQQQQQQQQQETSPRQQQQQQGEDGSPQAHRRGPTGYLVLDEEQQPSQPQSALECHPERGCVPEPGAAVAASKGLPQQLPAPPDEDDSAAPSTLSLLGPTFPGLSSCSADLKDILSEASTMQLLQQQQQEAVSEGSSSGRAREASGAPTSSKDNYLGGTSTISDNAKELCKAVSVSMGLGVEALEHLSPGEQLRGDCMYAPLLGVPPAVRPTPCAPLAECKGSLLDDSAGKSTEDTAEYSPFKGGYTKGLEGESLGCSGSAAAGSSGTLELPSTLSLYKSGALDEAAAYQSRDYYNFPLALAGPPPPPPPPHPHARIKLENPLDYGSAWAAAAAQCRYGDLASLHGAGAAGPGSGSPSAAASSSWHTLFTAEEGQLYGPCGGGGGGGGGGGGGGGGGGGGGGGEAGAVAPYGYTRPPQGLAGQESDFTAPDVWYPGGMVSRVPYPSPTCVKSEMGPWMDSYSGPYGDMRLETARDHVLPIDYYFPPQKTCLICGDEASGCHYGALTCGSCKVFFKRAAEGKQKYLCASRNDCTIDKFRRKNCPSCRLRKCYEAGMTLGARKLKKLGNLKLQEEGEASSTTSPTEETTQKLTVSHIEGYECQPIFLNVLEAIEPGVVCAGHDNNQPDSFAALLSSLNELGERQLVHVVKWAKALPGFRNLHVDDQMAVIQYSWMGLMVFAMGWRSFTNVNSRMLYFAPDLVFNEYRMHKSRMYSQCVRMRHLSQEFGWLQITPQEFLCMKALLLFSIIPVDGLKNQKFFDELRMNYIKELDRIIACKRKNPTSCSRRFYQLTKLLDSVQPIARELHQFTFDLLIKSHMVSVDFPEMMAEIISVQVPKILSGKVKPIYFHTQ
Procedure, shortened: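 Quantitative HTS of the Tox21 10K library used HEK293 AR-UAS-bla cells stimulated with R1881 alongside compound for 16 h at 37C, followed by beta-lactamase FRET detection (LiveBLAzer B/G, 2 h, RT).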

[18] = target: Androgen receptor (Homo sapiens) (UniProt P10275); test: qHTS assay to identify small molecule agonists of the androgen receptor (AR) signaling pathway (AID 743036; active means well fitted activation curve with a large enough effect in the signal ratio in the repeat runs, with a control signal flat, not every such curve was filed as active; the % refers to the signal ratio)
Procedure, shortened: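 Beta-lactamase under UAS control, stably integrated in HEK293 GripTite cells, reports receptor activation. After 16 h compound treatment, cells received FRET substrate for 2 h at room temperature before fluorescence reading.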

[19] = target: Androgen receptor (Homo sapiens) (UniProt P10275); test: qHTS assay to identify small molecule agonists of the androgen receptor (AR) signaling pathway using the MDA cell line (AID 743040; further: nearly all actives have a fitted effect of over 20% in size)
Procedure, shortened: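 Testing was done with the MDA-kb2 AR-luc line, a human breast carcinoma stably transfected with MMTV-luciferase containing AR and GR response elements. Cells were exposed 16 h at 37C before ONE-Glo luminescence detection.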

[20] = target: Androgen receptor (Homo sapiens) (UniProt P10275); test: qHTS assay to identify small molecule antagonists of the androgen receptor (AR) signaling pathway using the MDA cell line (AID 743042; further: nearly all actives have a fitted effect of over 55% in size)
Procedure, shortened: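 MDA-kb2 breast carcinoma cells carrying MMTV-luciferase (AR/GR responsive) were co-treated with compounds and the agonist R1881 for 16 h at 37C. Inhibition read as ONE-Glo luminescence; CellTiter-Fluor fluorescence measured in parallel for cytotoxicity.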
On the % scale 0 is the no-effect control and ±100 the full control effect.

NC(=O)CC[C@@H](N)C(=O)O
inactive: outcome [1] | outcome [2] | outcome [3] | outcome [4] | outcome [5] | outcome [6] | outcome [7] | outcome [8] | Potency [9] | outcome [10] | Potency [11] | Potency [12] | Potency [13] | outcome [14] | outcome [15]

COC(=O)C(c1ccccc1Cl)N1CCc2sccc2C1 (centres undefined)
inactive: outcome [1] | outcome [2] | outcome [3] | outcome [4] | outcome [5] | outcome [6] | outcome [7] | outcome [8] | Potency [9] | outcome [16] | outcome [10] | outcome [14] | outcome [15]

C[n+]1ccccc1/C=N/O
inactive: fluorescence, % of fluorescein [1] -0.0429% [at 18.6 µM] | fluorescence, % of fluorescent control [2] 0.0506% [at 18.6 µM] | activity change [3] -0.0149% [at 18.6 µM] | fluorescence, % of fluorescent control [4] -0.29% [at 18.6 µM] | fluorescence, % of Rose Bengal [5] -0.356% [at 18.6 µM] | fluorescence, % of fluorescent control [6] -0.0014% [at 18.6 µM] | fluorescence, % of fluorescein control [7] 0.0162% [at 18.6 µM] | fluorescence, % of fluorescent control [8] 0.0546% [at 18.6 µM] | Potency [9] | outcome [16] | outcome [10] | Potency [13] | outcome [15]

C=CCn1cc[n+](C)c1
inactive: outcome [1] | outcome [2] | outcome [3] | outcome [4] | outcome [5] | outcome [6] | outcome [7] | outcome [8] | Potency [9] | outcome [16] | Potency [12] | Potency [13] | outcome [14] | outcome [15]

CC(C)CC(O)Cc1ccccc1 (centres undefined)
inactive: outcome [1] | outcome [2] | outcome [3] | outcome [4] | outcome [5] | outcome [6] | outcome [7] | outcome [8] | Potency [9] | outcome [10] | Potency [11] | Potency [12] | Potency [13] | outcome [14] | outcome [17] | outcome [18] | outcome [19] | outcome [15] | outcome [20]

CCOC(=O)CC(C(C)=O)C(C)=O
inactive: outcome [1] | outcome [2] | outcome [3] | outcome [4] | outcome [5] | outcome [6] | outcome [7] | outcome [8] | Potency [9] | outcome [10] | Potency [11] | Potency [12] | Potency [13] | outcome [14] | outcome [15]

O=Cc1ccc(C(=O)O)cc1
inactive: outcome [1] | outcome [2] | outcome [3] | outcome [4] | outcome [5] | outcome [6] | outcome [7] | outcome [8] | Potency [9] | outcome [16] | outcome [10] | Potency [13] | outcome [15]

C[C@@H]1NC(=O)[C@@H](N)CNC(=O)[C@H](C2CCNC(N)=N2)NC(=O)/C(=C/NC(N)=O)NC(=O)[C@H](CNC(=O)C[C@@H](N)CCCN)NC1=O (some centres undefined)
inactive: outcome [1] | outcome [2] | outcome [3] | outcome [4] | outcome [5] | outcome [6] | outcome [7] | outcome [8] | Potency [9] | outcome [16] | Potency [11] | Potency [13] | outcome [15]

Cc1cc(N)no1
inactive: outcome [1] | outcome [2] | outcome [3] | outcome [4] | outcome [5] | outcome [6] | outcome [7] | outcome [8] | Potency [9] | outcome [16] | outcome [10] | Potency [13] | outcome [15]

C[Si](C)(C)O[Si](O)(O)O
inactive: outcome [1] | outcome [2] | outcome [3] | outcome [4] | outcome [5] | outcome [6] | outcome [7] | outcome [8] | Potency [9] | outcome [16] | outcome [10] | outcome [14] | outcome [15]

C=CCON/C(CCC)=C1\C(=O)CC(C)(C)C(C(=O)OC)=C1O
inactive: outcome [1] | outcome [2] | outcome [3] | outcome [4] | outcome [5] | outcome [6] | outcome [7] | outcome [8] | Potency [9] | outcome [16] | outcome [10] | Potency [13] | outcome [15]

CC(=O)Nc1ccc(OCCOCCOc2ccc(NC(C)=O)cc2)cc1
inactive: outcome [1] | outcome [2] | outcome [3] | outcome [4] | outcome [5] | outcome [6] | outcome [7] | outcome [8] | Potency [9] | Potency [11] | Potency [12] | Potency [13] | outcome [14] | outcome [15]

O=C1Nc2ccccc2C1=O
inactive: outcome [1] | outcome [2] | outcome [3] | outcome [4] | outcome [5] | outcome [6] | outcome [7] | outcome [8] | Potency [9] | outcome [16] | outcome [10] | Potency [12] | Potency [13] | outcome [14] | outcome [15]

CN1CCN(C(=O)C2CCCCC2)CC1
inactive: outcome [1] | outcome [2] | outcome [3] | outcome [4] | outcome [5] | outcome [6] | outcome [7] | outcome [8] | Potency [9] | outcome [16] | Potency [12] | Potency [13] | outcome [14] | outcome [15]

CCC(C)(C)C
inactive: outcome [1] | outcome [2] | outcome [3] | outcome [4] | outcome [5] | outcome [6] | outcome [7] | outcome [8] | Potency [9] | outcome [10] | Potency [12] | Potency [13] | outcome [14] | outcome [15]

Cc1ccc(OC(=O)CC(C)C)cc1
inactive: outcome [1] | outcome [2] | outcome [3] | outcome [4] | outcome [5] | outcome [6] | outcome [7] | outcome [8] | Potency [9] | outcome [10] | Potency [11] | Potency [12] | outcome [15]
